Assay outcomes: PubChem, Broad Institute
C diff HTS = C. difficile growth inhibition; Clostridium difficile clinical isolate growth, OD600, 24 h; stronger effect = lower value; growth activity, negative = inhibition, % at 16 µg/mL (by protocol); 86,000 tested, 0.25% active; AID 1259249;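 active = mean growth activity at or below -80% and every replicate also at or below -80%; inconclusive = mean at or below -80% but some replicate above -80%; inactive = mean growth activity above -80%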;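 note: 0% = DMSO wells and -100% = levofloxacin 16 µg/mL wells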
Pf Dd2 growth = P. falciparum Dd2 growth inhibition | AID 1159554 | 94,000 tested, 2.3% active | SYBR Green, 72 h; stronger effect = lower value | activity change, % at 10 µM; in the data active = activity change below about -80%; inconclusive = no clear call, values can overlap the other calls
An asterisk follows results filed as active; ? = inconclusive; · = no result shown. Most compounds without a hit are left out; they make up all but 2.3% or so of the library.

SMILES	C diff HTS	Pf Dd2 growth
COc1ccc(CN(C)C[C@H]2Oc3c(NC(=O)CCCCCC(=O)Nc4ccccc4N)cccc3C(=O)N([C@H](C)CO)C[C@@H]2C)cc1	-7	-85*
COc1ccc(C#Cc2ccc3c(c2)[C@H]2[C@H](CCN2Cc2ccncc2)[C@@H](CO)N3)cc1	5	-92*
COc1cccc(S(=O)(=O)N2C[C@@H]3N[C@H](C2)C3c2ccc(-c3ccccc3OC)cc2)c1 (stereo partly drawn)	11	-34
C[C@@H]1CCCCO[C@H](CN(C)CC2CC2)[C@H](C)CN([C@@H](C)CO)C(=O)c2cc(NC(=O)c3ccccc3)ccc2O1	-9	-84*
CCCN(C)C[C@@H]1OCCCC[C@H](C)Oc2ccc(NC(=O)Nc3ccc(C(F)(F)F)cc3)cc2C(=O)N([C@H](C)CO)C[C@@H]1C	-28	-77
Cc1noc(C)c1NC(=O)N(C)C[C@@H]1Oc2ccc(NS(=O)(=O)c3cn(C)cn3)cc2CC(=O)N([C@@H](C)CO)C[C@H]1C	-5	40
Cc1ccccc1-c1ccc(C2[C@@H]3CN(C(=O)Cc4ccncc4)C[C@H]2N3)cc1 (stereo partly drawn)	-14	-47
COc1ccc(S(=O)(=O)N(C)C[C@@H]2Oc3ncc(-c4ccncc4)cc3C(=O)N([C@H](C)CO)C[C@H]2C)cc1	2	-60
C[C@@H]1CN([C@@H](C)CO)C(=O)c2cc(C#CC3CCCC3)cnc2O[C@H]1CN(C)C(=O)c1ccncc1	1	-26
CCCN1C[C@@H](C)[C@H](OC)CN(C)C(=O)c2cc(NC(=O)c3ccc4c(c3)OCO4)ccc2OC[C@H]1C	0	-47
COc1ccc2c3c([nH]c2c1)[C@H](CO)N(C(=O)Nc1ccc(F)cc1)CC31CCN(Cc2cc(-c3ccccc3)on2)CC1	4	-87*
C[C@@H]1CCCCO[C@@H](CN(C)S(=O)(=O)c2ccc(Cl)cc2)[C@H](C)CN([C@H](C)CO)C(=O)c2cc(NC(=O)Nc3ccc(F)cc3)ccc2O1	8	-81*
C[C@H](CO)N1C[C@H](C)[C@H](CN(C)Cc2ccc(Cl)c(Cl)c2)Oc2c(NS(=O)(=O)c3cccs3)cccc2C1=O	6	-13
CCCNC(=O)Nc1ccc2c(c1)OC[C@H](C)N(C(=O)C1CCOCC1)C[C@H](C)[C@H](OC)CN(C)C2=O	·	11
O=C(c1ccc(F)cc1)N1CC(=O)N2[C@H](C1)[C@H](c1ccc(C#Cc3ccc(F)cc3)cc1)[C@@H]2CO	-1	-13
C[C@H]1CN([C@@H](C)CO)C(=O)c2cc(C3=CCCCC3)cnc2O[C@@H]1CN(C)C(=O)NC1CCCC1	13	-16
COc1ccc(NC(=O)Nc2ccc3c(c2)C(=O)N([C@H](C)CO)C[C@H](C)[C@@H](CN(C)Cc2ccc(C(F)(F)F)cc2)OCCCC[C@H](C)O3)cc1	6	-1
C[C@H]1CCCCO[C@@H](CN(C)C(=O)Nc2ccc(C(F)(F)F)cc2)[C@@H](C)CN([C@@H](C)CO)C(=O)c2cc(NC(=O)c3ccncc3)ccc2O1	9	-83*
COc1ccc(NC(=O)Nc2ccc3c(c2)C(=O)N([C@@H](C)CO)C[C@@H](C)[C@@H](CN(C)Cc2ccc(Cl)c(Cl)c2)OCCCC[C@@H](C)O3)cc1	-1	-80*
C[C@H]1CN([C@@H](C)CO)C(=O)Cc2cc(NS(=O)(=O)c3ccc(F)cc3)ccc2O[C@H]1CN(C)S(=O)(=O)c1cn(C)cn1	1	1
C[C@@H]1CN([C@@H](C)CO)C(=O)c2cc(NC(=O)Nc3ccccc3)ccc2O[C@@H](C)CCCCO[C@@H]1CN(C)Cc1ccc2c(c1)OCO2	5	?
C[C@@H]1CN([C@@H](C)CO)C(=O)c2cccc(NC(=O)CCCCCC(=O)Nc3ccccc3N)c2O[C@@H]1CN(C)Cc1ccc2c(c1)OCO2	-3	-89*
CCNC(=O)C[C@H]1CC[C@H]2[C@@H](COc3ccc(NC(=O)c4ccccc4Cl)cc3C(=O)N2C)O1	-4	-10
COc1ccc(S(=O)(=O)N(C)C[C@H]2OCCCC[C@@H](C)Oc3ccc(NC(=O)Nc4ccc(C(F)(F)F)cc4)cc3C(=O)N([C@H](C)CO)C[C@@H]2C)cc1	3	-79
C[C@H]1CN([C@@H](C)CO)S(=O)(=O)c2ccc(C#Cc3ccccc3)cc2O[C@@H]1CN(C)C(=O)Cc1ccccn1	-10	-78
SMILES	C diff HTS	Pf Dd2 growth
C[C@H](CO)N1C[C@H](C)[C@@H](CN(C)Cc2ccc(Cl)c(Cl)c2)OCCCC[C@H](C)Oc2ccc(NC(=O)CCC(F)(F)F)cc2C1=O	8	2
C[C@H](O)C#Cc1ccc([C@@H]2[C@@H](CO)N3CCCCN(C(=O)c4ccncc4)C[C@H]23)cc1	-2	-15
O=C(O)C[C@@H]1CC[C@H](NC(=O)Nc2cc(F)ccc2F)[C@@H](CO)O1	1	3
COc1ccc(CN2CC3(CN(C(=O)Cc4ccccc4)C3)c3c([nH]c4cc(OC)ccc34)[C@H]2CO)cc1	-3	-89*
COc1ccccc1CN1CC[C@@H]2[C@H](CO)Nc3ccc(C#Cc4ccccc4)cc3[C@@H]21	-99*	-51
C[C@@H]1CCCCO[C@@H](CN(C)CC2CCCCC2)[C@@H](C)CN([C@H](C)CO)C(=O)c2cc(NC(=O)Nc3ccc(C(F)(F)F)cc3)ccc2O1	-10	-44
C[C@@H]1CN([C@@H](C)CO)C(=O)c2cc(NC(=O)C3CCCCC3)ccc2O[C@@H](C)CCCCO[C@@H]1CN(C)S(=O)(=O)c1ccc(Cl)cc1	0	-81*
CCc1nc(N2[C@H](C#N)[C@H](c3ccccc3-c3ccccc3F)[C@@H]2CO)sc1C	1	-81*
COCC#Cc1ccc(CC[C@H]2O[C@H]3CC[C@@H](CO)O[C@H]3C[C@@H]2n2cc(C3(O)CCCC3)nn2)cc1	0	-47
CO[C@@H]1CN(C)C(=O)c2cc(NC(=O)Nc3ccc(C(F)(F)F)cc3)ccc2OC[C@H](C)NC[C@H]1C	·	-89*
O=C(C[C@H]1CC[C@@H]2[C@H](COC[C@H](O)CN2C(=O)c2ccccc2)O1)Nc1nccs1	-1	-7
C[C@@H]1CCCCO[C@@H](CN(C)S(=O)(=O)c2ccccc2)[C@@H](C)CN([C@@H](C)CO)C(=O)c2cc(NC(=O)Nc3ccc(F)cc3)ccc2O1	8	-81*
C[C@H]1CN([C@@H](C)CO)C(=O)c2cccc(NC(=O)c3ccc(-c4nccs4)cc3)c2O[C@@H]1CN(C)Cc1ccc2c(c1)OCO2	3	-34
COc1ccc2c3c(n(C)c2c1)[C@@H](CO)N(C(=O)C1CCCCC1)CC31CCN(C(=O)Nc2cccc(F)c2)CC1	·	30
C[C@@H]1CCCCO[C@@H](CN(C)Cc2ccccc2)[C@@H](C)CN([C@H](C)CO)C(=O)c2cc(NC(=O)CCCCCC(=O)Nc3ccccc3N)ccc2O1	-8	-84*
